SARS PLpro yeast: inhibitors of SARS-CoV papain-like protease in yeast; S. cerevisiae expressing SARS-CoV PLpro, growth rescue; Potency, µM (doses to about 32.9 µM), without a hit: at the highest dose activity, positive = growth rescue, hits mostly activators; hit rate 0.19% among 330,000; AID 485353; calls by dose curve; further: potency means the concentration at half of the fitted maximal effect; 0% is about no effect; nearly all actives have a fitted effect of over 55% in size
LASV entry inh: inhibitors of Lassa virus binding or cell entry; hit rate 1.2% among 300,000; Lassa virus pseudotype entry inhibition, cell reporter; Potency, µM (highest dose often 37.9 µM), without a hit: at the highest dose activity change, negative = inhibition, usual class: inhibitors; AID 540256; calls by dose curve; tested in HEK293 cells; further: potency means the concentration at half of the fitted maximal effect; on the % scale 0 is the no-effect control and ±100 the full control effect; nearly all actives have a fitted effect of over 50% in size
FMDV antiviral: antivirals against foot and mouth disease virus; Potency, µM (series often up to 57.9 µM), for the others: at the top dose activity change, negative = inhibition, most hits filed as inhibitors; FMDV antiviral cell-based qHTS; hit rate 1.2% among 410,000; calls by dose curve; tested in HEK293T cells; further: read-out not given here; potency means the concentration at half of the fitted maximal effect; on the % scale 0 is the no-effect control and ±100 the full control effect; nearly all actives have a fitted effect of over 45% in size
HCMV antiviral: inhibitors of human cytomegalovirus; activity change, negative = inhibition, % at 57.5 µM; HFF cells, HCMV-luciferase reporter, 72 h; hits give low values; AID 1259415; hit rate 4.5% among 410,000; in the data active means activity change below about -60%; inconclusive means no clear call, values can overlap the other calls; inactive means above about -39%; further: on the % scale 0 is the no-effect control and ±100 the full control effect
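Human foreskin fibroblasts infected with luciferase-reporter HCMV at MOI 1 PFU/cell, compounds at two doses. Luciferase measured 72 h post infection; normalized to buffer-only basal and Salinomycin (10uM) controls.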
MARV entry inh: blocks Marburg virus binding to or entry into cells; Potency, µM (series often up to 37.8 µM), inactives show at the highest dose activity change, negative = inhibition, actives largely listed as inhibitors; hit rate 1.8% among 300,000; Marburg virus pseudotyped entry inhibition, cell reporter; calls by dose curve; tested in HEK293 cells; further: potency means the concentration at half of the fitted maximal effect; on the % scale 0 is the no-effect control and ±100 the full control effect
HCV inh: blocks hepatitis C virus; Huh7.5.1 HCVcc-Cre infection, luciferase reporter, 44 h; Potency, µM (highest dose often 41.8 µM), for inactives: at the top dose activity change, negative = inhibition, actives largely listed as inhibitors; hit rate 3.4% among 340,000; AID 651820; active means well fitted inhibition curve with a large enough effect; inconclusive means small, poorly fitted or top-dose-only effect, or another doubt; inactive means no such curve, though single readings can be large or run the other way; further: potency means the concentration at half of the fitted maximal effect; on the % scale 0 is the no-effect control and ±100 the full control effect
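After 44 h co-culture of compound, cells and HCVcc-Cre (~0.5 moi), substrate is added for 15 min at room temperature and luciferase measured over 15 sec. Cells were seeded at 1,000/well and pre-cultured 4 h.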
* = called active by the depositor; ? = inconclusive; / = not tested or not shown; ! = a repeat was not active; [ ] = remark or other dose. Sampled rows, rich in hits. Any-hit rate of the full collection: about 8%.

SMILES	SARS PLpro yeast	LASV entry inh	FMDV antiviral	HCMV antiviral	MARV entry inh	HCV inh
CCOc1ccccc1NC(=O)Cn1c(=O)n(Cc2ccco2)c(=O)c2ccc(C(=O)NC3CCCC3)cc21	/	3%[46.1 µM]	-7%	23	-1%[46.1 µM]	/
Cc1ccc(NC(=O)CSc2nnc(-c3ccco3)c(-c3ccco3)n2)cc1	?	2.8µM*	-5%	10	-16%	?
COc1ccc(-c2cccc3c2OC(CNC(=O)c2ccc4c(c2)OCO4)C3)nn1 (centres undefined)	/	/	31%	/	/	/
CCCCCc1ccc(OCCOCCn2c[n+](C)c3ccccc32)c(CCCCC)c1	-18%	/	25µM*	/	/	10µM*
Cc1ccc2oc(=O)c3cnn(CC(=O)N4CCN(c5ccccc5F)CC4)c3c2c1	/	15%[46.1 µM]	0%	-1	1%[46.1 µM]	/
Oc1ccc(/C(Cc2ccccn2)=N\Nc2ccccc2)c(O)c1	-13%	?	?	-26	8.9µM*	-17%
NCc1ccc(-c2nc(-c3ccc(Cl)c(O)c3)c(-c3ccncc3)[nH]2)cc1	/	-19%	/	/	/	/
CN(CC(=O)Nc1cccc(F)c1)C(=O)Cc1n[nH]c(=O)c2ccccc12	-2%	-13%	-22%	-5	-9%	20%
COc1ccc(Cn2c(C(=O)O)c(CNC3CCC(C)CC3)c3ccc(C)cc32)cc1 (centres undefined)	/	19%[46.1 µM]	-10%	-10	/	/
COc1ccccc1/C=C/CN1CCC(n2nccc2NC(=O)CCc2ccccc2)CC1	-2%	/	?	?	/	3.5µM*
Cc1cccc(Cn2cc(C(=O)c3ccccc3)c(=O)c3cc4c(cc32)OCO4)c1	/	2%[46.1 µM]	-18%	-14	?	/
CN(C)c1cc[n+](CC(=O)Nc2c(Cl)cc(Cl)cc2Cl)cc1	-2%	10%	-9%	-67*	4%[46.1 µM]	-3%
COc1ccccc1NC(=O)c1nc(SCc2ccc(F)cc2)ncc1Cl	/	24%[46.1 µM]	-16%	18	4%[46.1 µM]	/
COc1ccc(CCN2C(=O)c3[nH]nc(-c4ccccc4O)c3C2c2ccccc2)cc1OC (centres undefined)	3%	18µM*	?	?	?	11µM*
Cc1ccc(-n2ncc(C(=O)NCCN3CCc4ccccc4C3)c2C2CCNCC2)cc1C	/	5%[46.1 µM]	-13%	-24	/	/
COc1ccc(CCN2C(=O)c3[nH]nc(-c4ccccc4O)c3C2c2ccc(O)c(OC)c2)cc1 (centres undefined)	/	?	-12%	-12	-29%[46.1 µM]	/
Cc1cc(=O)n2nc(N3CCC(C(=O)Nc4ccc(C(C)C)cc4)CC3)sc2n1	/	28%[46.1 µM]	?	-2	2%[46.1 µM]	/
CCOCCSc1c(C)cnc2c1c(=O)n(C)c(=O)n2C	/	-1%[46.1 µM]	0%	?	/	/
Cc1ccc(NC(=S)NCCSc2ccc(Cl)cc2)cc1	11%	-9%	19%	?	?	-15%
CC(=O)c1ccccc1NC(C(=O)NC1CCCCC1)c1ccccc1F (centres undefined)	/	/	/	-11	/	/
Cc1ccc(/C(N)=N/OC(=O)c2ccc(Cl)cc2Cl)cc1	-87%	?	-54%	22	7.1µM*	?
COc1ccc2c(c1)N(C)/C(=C/c1cccc[n+]1C)S2	-4%	/	?	-99*	-2%	3.5µM*
Cc1ccc(-n2ncc3c(NCCCN4CCOCC4)ncnc32)cc1C	/	29%[46.1 µM]	-7%	?	/	/
Cc1ccc(Cn2cnc3c(cnn3C(C)(C)C)c2=O)cc1	-3%	/	25µM*	?	/	11µM*
CCn1nc(NC(=O)c2ccccc2)c2cc3cccc(C)c3nc21	-1%	?	-18%	-18	?	25µM*
COc1cc(C2CC(c3cccs3)=NN2C(=O)CCl)ccc1OC(F)F (centres undefined)	-5%	?	16µM*	-97*	?	11µM*
CC(=O)Nc1nc2ccccc2n1Cc1ccccc1Cl	1%	-9%	?	-96*	?	-34%
O=C(N/N=C/c1ccoc1)c1ccc(Cl)cc1	2%	/	0%	-75*	/	1%
Cn1cccc1/C=C1\SC(=Nc2ccc(O)cc2)NC1=O	0%	/	36%	-77*	/	?

Screening results (PubChem)
